Many of the other results were omitted from the sample, so hits are more common in it than they were.
Cruzain Triton: cruzain (T. cruzi) inhibition with detergent; purified cruzain, Z-FR-AMC fluorescence, 0.01% Triton; 200,000 tested, 0.43% active; Potency, µM, for the others: max response, negative = inhibition, usual class: inhibitors; AID 1478;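 also: plate controls were neutral wells for no effect and buffer without enzyme for full effect; nearly all actives have a fitted effect of over 40% in size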
Target sequence (P25779 123-467 limits assumed): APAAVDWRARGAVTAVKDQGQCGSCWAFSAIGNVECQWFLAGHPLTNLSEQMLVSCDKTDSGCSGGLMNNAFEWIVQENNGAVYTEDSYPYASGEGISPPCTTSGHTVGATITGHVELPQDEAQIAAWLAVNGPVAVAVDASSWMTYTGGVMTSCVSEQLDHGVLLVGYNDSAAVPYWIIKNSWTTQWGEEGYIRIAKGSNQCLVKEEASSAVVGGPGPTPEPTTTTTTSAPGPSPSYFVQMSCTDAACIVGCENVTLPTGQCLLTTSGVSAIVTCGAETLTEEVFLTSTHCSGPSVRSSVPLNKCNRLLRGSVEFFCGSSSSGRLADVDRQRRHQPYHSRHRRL
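Detergent-containing run (0.01% Triton X-100) in acetate buffer pH 5.5 with 5 mM DTT: enzyme at 1.5 nM final, 15 min compound preincubation at room temperature, then 2 uM Z-FR-AMC substrate. Activity taken as 60 s fluorescence increase at 360/450 nm.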
Giardia FBPA inh: inhibitors of Giardia lamblia fructose-1,6-bisphosphate aldolase. A8B2U2. purified Giardia FBPA. Potency, µM (series often up to 59.6 µM), without a hit: top-dose activity, negative = inhibition, actives largely listed as inhibitors. 290,000 tested, 0.71% active. AID 2451; also: nearly all actives have a fitted effect of over 55% in size
Target sequence (A8B2U2 whole entry, looked up): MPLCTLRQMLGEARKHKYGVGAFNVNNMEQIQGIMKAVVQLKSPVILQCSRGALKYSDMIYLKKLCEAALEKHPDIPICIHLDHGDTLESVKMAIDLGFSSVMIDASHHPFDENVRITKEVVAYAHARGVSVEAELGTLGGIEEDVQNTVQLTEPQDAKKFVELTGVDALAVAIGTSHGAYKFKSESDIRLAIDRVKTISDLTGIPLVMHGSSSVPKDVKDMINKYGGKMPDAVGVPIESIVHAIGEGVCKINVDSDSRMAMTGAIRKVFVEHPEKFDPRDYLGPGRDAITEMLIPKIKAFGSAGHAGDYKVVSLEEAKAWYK
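40 nM FBPA preincubated 10 min at RT with compound (up to 57.5 uM final), then substrate plus GAPDH/TPI/NAD/arsenate coupling and diaphorase/resazurin added. Fluorescence read after 20 min at RT, 525/598 nm.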
Cruzain noTriton: cruzain (T. cruzi) inhibition without detergent; Potency, µM, for inactives: max response, negative = inhibition, most hits filed as inhibitors; AID 1476; 200,000 tested, 2.3% active; purified cruzain, Z-FR-AMC fluorescence, no detergent; P25779;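 also: plate controls were enzyme without inhibitor for no effect and buffer without enzyme for full effect; nearly all actives have a fitted effect of over 40% in size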
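Detergent-free condition (0.00005% Triton X-100) in acetate buffer pH 5.5 with DTT. 1.5 nM enzyme and compound were pre-mixed 15 min, then 2 uM Z-FR-AMC substrate added; reaction progress from fluorescence change between first and third reads (60 s).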
Papain counter: blocks papain protease activity, flagging nonselective cruzain hits; shares compounds with Cruzain Triton; purified papain, Z-FR-AMC fluorescence cleavage; Potency, µM, for the others: max response, negative = inhibition, usual class: inhibitors; 410 tested, 41% active; AID 2161;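 also: 0% = no-compound wells and -100% = no-enzyme wells; nearly all actives have a fitted effect of over 35% in size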
An asterisk follows results filed as active; [ ] = dose if it differs, or a comment. Calls follow the shape of the dose curve; as a rule, active = well fitted curve in the direction sought with a large enough effect; inconclusive = small, poorly fitted or top-dose-only effect, or another doubt; inactive = no such curve, though single readings can be large; an effect the other way counts as inactive or inconclusive. Unless noted, % is scaled to controls: 0 for no effect and ±100 for the full control effect; potency is read from the fitted curve at half-maximal effect.

How did Cc1ccc(S(=O)(=O)c2nc(-c3ccco3)oc2NCC2CCCO2)cc1 (stereo not drawn) do in these assays?
Cruzain Triton: 11µM*; Giardia FBPA inh: -29%; Cruzain noTriton: 10µM*; Papain counter: -14%

Results for COc1ccc(C2=Nc3ccccc3N(CC(=O)Nc3cccc(C(C)=O)c3)C(=O)C2)cc1 ?
Cruzain Triton: -2%; Cruzain noTriton: inconclusive

What do the screens show for `CC(=O)Nc1ccc2c(c1)/C(=C/c1ccc([N+](C)(C)C)cc1)c1ccccc1-2`?
Cruzain Triton: 2%; Cruzain noTriton: -9%

How did CCCNC(=O)Cn1c(SCc2ccccc2C)nc2ccncc21 do in these assays?
Papain counter: 1%

How did Cc1ccc(Nc2nnc(-c3ccc(C)c(S(=O)(=O)N4CCOCC4)c3)c3ccccc23)c(C)c1 do in these assays?
Cruzain Triton: 1%; Cruzain noTriton: 2%

How did CN(C)CCCNS(=O)(=O)c1ccc(N2CCC(c3ccc(Cl)cc3)=N2)cc1 do in these assays?
Cruzain Triton: 32µM*; Giardia FBPA inh: 9%; Cruzain noTriton: inconclusive; Papain counter: 28µM*

What do the screens show for `O=C(CNC(=O)C1CCCCC1)OCC(=O)c1cccc(Cl)c1`?
Papain counter: 14µM*

What do the screens show for `C(=N\Nc1nc2ccccc2[nH]1)/c1ccncc1`?
Giardia FBPA inh: 3%

Results for O=C(O)Cc1sc(Nc2ccccc2)nc1-c1ccccc1 ?
Cruzain Triton: -17%; Cruzain noTriton: -25%

What do the screens show for `Cc1oc(-c2ccc(C(=O)Nc3cccc(C(F)(F)F)c3)cc2)nc1CSc1ccccc1`?
Cruzain Triton: -3%; Cruzain noTriton: inconclusive

What do the screens show for `CCC(=O)N1CCN(c2nc3ccccc3s2)CC1`?
Cruzain Triton: -3%; Giardia FBPA inh: 0%; Cruzain noTriton: -2%

Results for Cc1ccc(C)c(NC(=O)CSc2cn(CC(=O)N3CCCC3)c3ccccc23)c1 ?
Cruzain Triton: -3%; Cruzain noTriton: 15%

What do the screens show for `N#CCCN/N=C(\Cc1nc2ccccc2[nH]1)c1ccccc1`?
Cruzain Triton: 0%; Giardia FBPA inh: -24%; Cruzain noTriton: -5%

Results for O=C(O)CNC(=O)CC1S/C(=N/N=C/c2ccccc2O)NC1=O (stereo not drawn) ?
Giardia FBPA inh: 20%

What do the screens show for `CCc1ccc(C(=O)COC(=O)CNC(=O)C2CCCCC2)cc1`?
Papain counter: -21%

What do the screens show for `COc1ccc(-c2nnc(NC(=O)c3ccc(S(=O)(=O)N4CCCc5ccccc54)cc3)o2)cc1`?
Cruzain Triton: -1%; Giardia FBPA inh: 28%; Cruzain noTriton: -23%; Papain counter: -4%

How did CCOc1ccccc1CN1CCc2nc(N3CCN(C)CC3)ncc2C1 do in these assays?
Cruzain Triton: 0%; Cruzain noTriton: -3%

What do the screens show for `Cc1oc(-c2ccc(C(=O)NCc3ccccc3)cc2)nc1CS(=O)(=O)c1ccccc1`?
Cruzain Triton: -6%; Cruzain noTriton: inconclusive

Results for O=C(c1ccc(OCCN2CCCCC2)cc1)c1c(-c2ccc(O)cc2)sc2cc(O)ccc12 ?
Cruzain Triton: -5%; Giardia FBPA inh: 5%; Cruzain noTriton: -12%; Papain counter: -3%

How did O=C1c2[nH]nc(-c3ccc(Br)cc3)c2C(c2cccc(O)c2)N1c1ccc(Cl)cc1 (stereo not drawn) do in these assays?
Cruzain Triton: -5%; Cruzain noTriton: inconclusive

How did COc1ccc(-c2nc3cnc(N4CCN(C)CC4)nc3n(Cc3cccc(OC)c3)c2=O)cc1 do in these assays?
Cruzain Triton: -3%; Giardia FBPA inh: -7%; Cruzain noTriton: 4%

What do the screens show for `Nc1cc(C(=O)O)[nH]c(=O)n1`?
Cruzain Triton: 2%; Cruzain noTriton: 9%

What do the screens show for `CCCN1CCN(c2ncnc3sc(C(=O)Nc4ccc(N(CC)CC)cc4C)c(C)c23)CC1`?
Cruzain Triton: -2%; Cruzain noTriton: -22%

How did Cc1ccc(C(=O)NC(NC(=S)Nc2ccc(S(N)(=O)=O)cc2)C(Cl)(Cl)Cl)cc1 (stereo not drawn) do in these assays?
Cruzain Triton: -17%; Giardia FBPA inh: -8%; Cruzain noTriton: -4%

What do the screens show for `O=C(NCCc1nc2ccccc2n1CCCCOc1ccccc1)C1CCCCC1`?
Papain counter: 25µM*

What do the screens show for `Cc1ccc(C(C)C)c(OCC(=O)NN=C2CCCC2)c1`?
Giardia FBPA inh: 3%

How did CCOc1ccc(Cc2nn[nH]n2)cc1 do in these assays?
Cruzain Triton: 5%; Giardia FBPA inh: inconclusive; Cruzain noTriton: 5%

How did Cc1ccc(C(=O)c2cn(Cc3cc(C)ccc3C)c3nc(C)ccc3c2=O)cc1 do in these assays?
Cruzain Triton: -10%; Cruzain noTriton: -30%

What do the screens show for `CCOC(=O)C(C(=O)OCC)N(C#N)c1nc(SC)nc(N(C)C)n1`?
Cruzain Triton: 2.5µM*; Giardia FBPA inh: 0%; Cruzain noTriton: 3.2µM*; Papain counter: 16µM*

Results for CCN(CC)c1nc(C#N)nc(N(CC)CC)n1 ?
Cruzain Triton: 13µM*; Giardia FBPA inh: 8%; Cruzain noTriton: 16µM*; Papain counter: 5µM*

What do the screens show for `Cc1c(N/N=C(\C#N)C(=O)c2ccccc2)c(=O)n(-c2ccccc2)n1C`?
Cruzain Triton: 0%; Giardia FBPA inh: inconclusive; Cruzain noTriton: 0%

Results for c1ccc2c(CN3CCCCC3)c[nH]c2c1 ?
Giardia FBPA inh: 2%

What do the screens show for `Cc1ccc(O)c(C2=Nc3ccccc3N=C(c3cccc([N+](=O)[O-])c3)C2)c1`?
Giardia FBPA inh: -5%

Results for Cc1nc(/N=C(\N)NC(=O)c2ccccc2)nc2ccccc12 ?
Cruzain Triton: -11%; Giardia FBPA inh: -2%; Cruzain noTriton: 3%

How did O=C1CSC(=S)N1/N=C/c1cc(Br)ccc1O do in these assays?
Giardia FBPA inh: 17%

Results for CCc1ccc(NC(=O)Cn2c(SCc3ccc(C)cc3)nc3ccncc32)cc1 ?
Papain counter: -3%

What do the screens show for `CCOC(=O)N1CCC(NC(=O)c2cnn(-c3ccc(F)cc3)c2-n2cccc2)CC1`?
Cruzain Triton: -2%; Cruzain noTriton: 5%

Results for CCSc1nnc(NC(=O)/C=C/c2ccc3c(c2)OCO3)s1 ?
Cruzain Triton: 16µM*; Giardia FBPA inh: 20%; Cruzain noTriton: 16µM*; Papain counter: 7%

What do the screens show for `CC(=O)c1c(O)cccc1O`?
Giardia FBPA inh: -6%

How did C=CCn1c(-c2cc(OC)cc(OC)c2)n[nH]c1=S do in these assays?
Cruzain Triton: 5%; Giardia FBPA inh: -5%; Cruzain noTriton: 1%

What do the screens show for `Cc1ccc2c(c1)cc1c(=O)n(CC(=O)NCc3ccco3)nc(C)n12`?
Cruzain Triton: -1%; Cruzain noTriton: -9%

What do the screens show for `CC(OCc1ccccc1)C(NC(=O)OC(C)(C)C)C(=O)NC1COC2CC(n3ccc(=O)[nH]c3=O)OC12` (stereo not drawn)?
Giardia FBPA inh: 6%

What do the screens show for `Cc1ccc(C(=O)NCCc2ccc(Cl)cc2)cc1-n1c(C)nc2cccnc21`?
Cruzain Triton: -3%; Cruzain noTriton: 5%

What do the screens show for `CC(=O)Nc1ccc(-c2csc(N/N=C(/C)c3ccccc3)n2)cc1`?
Giardia FBPA inh: -26%

Results for CCc1ccc(OCCn2c(CCNC(=O)C3CCCCC3)nc3ccccc32)cc1 ?
Papain counter: -5%

Screening results as filed in PubChem.
